Data on 20 sequences can be found in the OligoGym collection.
Note: reference of the scale not given here.

One test addresses DEF6. In words: pooled miR-30 sensor sort-seq; sequence = guide strand. Conditions: shRNA.
In the case of AAGAGCTCCAGGAACTGCCAGA, the sensor-assay potency score (higher = more potent) is -0.993.
Still for that read-out and setting: then TGACCGGACGCTTATCTCCAGG, with -1.34.
The same measure, in the same setting: under TTCATCTGGACATTCCAGTGTT stands 0.421; under TTAGGGAGGAGTCACGGTGGGC, -1.27.
On the same count and under the same terms, under TTCAGCTGCATCAACTGCTTCA stands 0.367.
Regarding TTGTCCAGGATGTACTTGTTGA, the sensor-assay potency score (higher = more potent) is -0.794.
On the same count and under the same terms, under TCAACTGCTTCAGCTTCTCTTC stands -0.841; under TTCTTCATCTCGCCGAGCTTTC, -1.29.

For the next test, the target named is DEK. The description is as above. The note with it: shRNA.
In the case of TTATTGTTTCCTTTAACTCTTC, the sensor-assay potency score (higher = more potent) was -0.171.
On the same count and under the same terms, under TTTAACTCTTCATCTGTAGGGG stands 0.332; under TTTGGAACTGTTTTGATTCTTC, 0.827; under TAGTTCACTATTTACACCTGAT, -0.118.
The same measure, in the same setting: then ATCATCTGAAGACTCTTCCTTG, with -0.474; and TTAATGAGGACACAGTGCCTGG, with -0.975; and TTCTTTATCTTCATCATCTGAA, with 0.212.
The sequence TAGATTTCTAAGTTCATCGGTT had a sensor-assay potency score (higher = more potent) of 0.499.
The same measure, in the same setting: under TTTCCTTTAACTCTTCATCTGT stands 0.131.
Still for that read-out and setting: under TTAACTCTTCATCTGTAGGGGG stands 0.319; under TAACTCTTCATCTGTAGGGGGT, 0.328; under TTTTACTTTTAGAAGTAGCTTT, 0.164.
